According to PubChem BioAssay (NCI):
The panel holds about 83,000 compounds, 20% with a hit somewhere; the sample as a whole holds those more often.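 Results are percent growth after 48 hours of single-concentration exposure. 100 means growth as in untreated cells, lower positive values show inhibition; negative values down to -100 show cell death.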 Activity calls are given as the source filed them. Rule for the calls: active = growth percent below 10; inactive = the rest.

Tests used:
Experiment in all cases: NCI-60 one-dose screen, 48 h (100 = growth as untreated, 0 = no growth, -100 = all killed)
Conditions in all cases: 10 µM unless noted
EKVX NSCLC = system: EKVX NSCLC
SN12C renal = system: SN12C renal
UO-31 renal = system: UO-31 renal
TK-10 renal = system: TK-10 renal
ACHN renal = system: ACHN renal
CAKI-1 renal = system: CAKI-1 renal
A498 renal = system: A498 renal
MOLT-4 leukemia = system: MOLT-4 leukemia
CCRF-CEM leukemia = system: CCRF-CEM leukemia

Measured: growth

C=CC(=O)Nc1cc2c(Nc3ccc(F)c(Cl)c3)ncnc2cc1OCCCN1CCOCC1
active: SN12C renal 0.752% | UO-31 renal -12.8% | TK-10 renal -6.01% | ACHN renal 2.82% | CAKI-1 renal -5.99% | A498 renal -29.3% | MOLT-4 leukemia -6.89%
inactive: EKVX NSCLC 15.8%

C/C=C/C=N/NC(=S)Nc1ccccc1
inactive: EKVX NSCLC 101% | SN12C renal 89.3% | UO-31 renal 72.6% | TK-10 renal 112% | ACHN renal 99.2% | CAKI-1 renal 92.1% | A498 renal 120% | CCRF-CEM leukemia 91.8% | MOLT-4 leukemia 99.2%

COC(=O)c1ccc2c(C(=Nc3ccc(N(C)C(=O)CN4CCN(C)CC4)cc3)c3ccccc3)c(O)[nH]c2c1
active: UO-31 renal 9.57%
inactive: EKVX NSCLC 94% | SN12C renal 44.8% | TK-10 renal 46.5% | ACHN renal 48.8% | CAKI-1 renal 51.8% | A498 renal 21.7% | MOLT-4 leukemia 50.5%

CCN1CCN(CCCN(C[C@H]2Cc3ccccc3CN2)[C@H]2CCCc3cccnc32)CC1
inactive: EKVX NSCLC 84% | SN12C renal 83.8% | UO-31 renal 53.2% | TK-10 renal 85.6% | ACHN renal 87.6% | CAKI-1 renal 74.4% | A498 renal 86.6% | MOLT-4 leukemia 69.8%

Cc1ccc(-[n+]2c3cc(N)c(C)cc3nc3cc(C)c(Nc4ccccc4)cc32)cc1
active: EKVX NSCLC -22.6% | SN12C renal -70.6% | UO-31 renal -86.8% | TK-10 renal -18.4% | ACHN renal -92% | CAKI-1 renal -42.2% | A498 renal -84.5% | MOLT-4 leukemia -2.02%

COC1CCC(N2C(=O)CNc3ncc(-c4ccc(C(C)(C)O)nc4)nc32)CC1 (stereo unspecified)
active: SN12C renal 7.07% | UO-31 renal -10.7% | TK-10 renal -13.4% | ACHN renal 7.04% | CAKI-1 renal -1.6% | A498 renal -23.8% | MOLT-4 leukemia 0.972%
inactive: EKVX NSCLC 10.9% | CCRF-CEM leukemia 11.4%

CCCCn1c(C)nc2cc(Nc3nc(N4CCCCC4)nc4nc[nH]c34)ccc21
inactive: EKVX NSCLC 52.5% | SN12C renal 49.6% | UO-31 renal 28.1% | TK-10 renal 57.2% | ACHN renal 36.8% | CAKI-1 renal 31.1% | A498 renal 34.3%
active: MOLT-4 leukemia 9.09%

CO/C=C/C(=O)c1cc2cnc3c(=N)cc(NC(=O)C(C)C)c([nH]1)c23
active: EKVX NSCLC -36.4% | SN12C renal 1.75% | UO-31 renal -20.1% | TK-10 renal -47.2% | ACHN renal -1.54% | A498 renal -46.1% | CCRF-CEM leukemia 0.169% | MOLT-4 leukemia -38.7%

O=C(Cn1cncn1)Nc1ccc(-c2nc3ccccc3s2)cc1
inactive: EKVX NSCLC 90.2% | SN12C renal 95.1% | UO-31 renal 76.9% | TK-10 renal 106% | ACHN renal 110% | A498 renal 88.4% | CCRF-CEM leukemia 105% | MOLT-4 leukemia 91.9%

COc1cc2ncnc(Oc3cccc(NC(=O)Nc4cc(C(C)(C)C(F)(F)F)on4)c3)c2cc1OC
active: UO-31 renal -0.0562% | TK-10 renal -7.18% | ACHN renal 3.9% | CAKI-1 renal 8.99% | A498 renal -24.9%
inactive: EKVX NSCLC 26.1% | SN12C renal 21.1% | MOLT-4 leukemia 13.3%

CCC1(/C=N/NC(N)=S)NC(=O)NC1=O (stereo unspecified)
inactive: EKVX NSCLC 104% | SN12C renal 95.6% | UO-31 renal 87.5% | TK-10 renal 102% | ACHN renal 109% | CAKI-1 renal 94.1% | CCRF-CEM leukemia 102% | MOLT-4 leukemia 90%

COc1ccc2c(CCc3ccc(Cl)cc3)c3[n+](cc2c1OC)CCc1cc2c(cc1-3)OCO2
inactive: EKVX NSCLC 69.9% | SN12C renal 21.9% | UO-31 renal 91.4% | TK-10 renal 67.9% | ACHN renal 94.6% | CAKI-1 renal 99.2% | CCRF-CEM leukemia 64.7% | MOLT-4 leukemia 72.6%

Cc1cc2c(-c3nc4ccccn4c3NC3CCCCC3)c(O)c(O)cc2c(O)c1-c1c(C)cc2c(-c3nc4ccccn4c3NC3CCCCC3)c(O)c(O)cc2c1O
inactive: EKVX NSCLC 27.1% | SN12C renal 33% | UO-31 renal 35.3% | TK-10 renal 27.5% | ACHN renal 18.8% | A498 renal 71.4% | CCRF-CEM leukemia 23.5% | MOLT-4 leukemia 43.6%

Cn1ccnc1C(=O)/C=C/c1ccc(CC(=O)Nc2ccc(Br)cc2)cc1
inactive: EKVX NSCLC 22.6% | UO-31 renal 22.7% | TK-10 renal 49.5% | ACHN renal 40.3% | CAKI-1 renal 34.9% | A498 renal 73.8%
active: SN12C renal 1.07% | MOLT-4 leukemia 2.44%

C=CC(=O)Nc1cccc(Nc2nc(Nc3ccc(N4CCN(C(C)=O)CC4)cc3OC)ncc2C(F)(F)F)c1
active: EKVX NSCLC 1.17% | UO-31 renal -18.3% | TK-10 renal -24.6% | ACHN renal 5.26% | CAKI-1 renal -13.1% | A498 renal -47.1%
inactive: SN12C renal 20.7% | MOLT-4 leukemia 12.6%

O=C(Nc1ccc(N=Nc2ccccc2)cc1)c1cccc2ccccc12
inactive: EKVX NSCLC 71.5% | SN12C renal 78.8% | UO-31 renal 68.3% | TK-10 renal 76.2% | ACHN renal 77.5% | CAKI-1 renal 70.8% | CCRF-CEM leukemia 49.8% | MOLT-4 leukemia 37.2%

COC(=O)CNC(=O)[C@@H](OC)[C@@H]1Cc2cc3cc(OC4CC(OC5CC(O)C(O)C(C)O5)C(O)C(C)O4)c(C)c(O)c3c(O)c2C(=O)[C@H]1OC1CC(OC2CC(OC3CC(C)(O)C(O)C(C)O3)C(O)C(C)O2)C(O)C(C)O1 (stereo partly specified)
active: ACHN renal -1.39% | A498 renal -74.3% | MOLT-4 leukemia -2.56%
inactive: EKVX NSCLC 20.2% | SN12C renal 13.7% | UO-31 renal 10.9% | TK-10 renal 21% | CAKI-1 renal 43.5%

c1ccc2c(c1)CCN(NCCN1CCCC1)C2
inactive: EKVX NSCLC 86.4% | SN12C renal 94.8% | UO-31 renal 75% | TK-10 renal 96.6% | ACHN renal 89% | A498 renal 87.7% | CCRF-CEM leukemia 79.3% | MOLT-4 leukemia 99.4%

O=C(NOCCO)c1ccc2cncn2c1Nc1ccc(I)cc1F
inactive: EKVX NSCLC 54.6% | SN12C renal 68.1% | UO-31 renal 37.2% | TK-10 renal 57.2% | ACHN renal 59.9% | CAKI-1 renal 41% | MOLT-4 leukemia 85%
active: A498 renal -11%

C[C@@H](Nc1cc(F)cc(F)c1)c1cc(C(=O)N(C)C)cc2c(=O)cc(N3CCOCC3)oc12
active: A498 renal -38.1%
inactive: EKVX NSCLC 68.2% | SN12C renal 52.1% | UO-31 renal 24.2% | TK-10 renal 32.8% | ACHN renal 49.9% | CCRF-CEM leukemia 70.3% | MOLT-4 leukemia 25.3%

Cc1cc(-c2cc(OC(=O)c3ccccc3)ccc2Cl)cc2nnc(Nc3ccc(OCCN4CCCC4)cc3)nc12
inactive: EKVX NSCLC 92.3% | SN12C renal 66.3% | UO-31 renal 73.9% | TK-10 renal 89.7% | ACHN renal 74.2% | CAKI-1 renal 86.3% | A498 renal 94.3% | MOLT-4 leukemia 73.1%

Cc1cc(Nc2cc(N3CCN(C)CC3)nc(Sc3ccc(NC(=O)C4CC4)cc3)n2)n[nH]1
active: A498 renal -16%
inactive: EKVX NSCLC 76.6% | SN12C renal 33.4% | UO-31 renal 22.3% | TK-10 renal 38.8% | ACHN renal 42.4% | CAKI-1 renal 31.8% | MOLT-4 leukemia 26%

O=C(Cc1ccc(/C=C/C(=O)c2ncc[nH]2)cc1)Nc1ccc(S(F)(F)(F)(F)F)cc1
inactive: EKVX NSCLC 96.9% | SN12C renal 80.3% | UO-31 renal 60.7% | TK-10 renal 107% | ACHN renal 95.8% | A498 renal 88.3% | CCRF-CEM leukemia 41.9% | MOLT-4 leukemia 53.4%

CCOC(=O)C1=C(C)N=C2Sc3cccc(OC)c3N2[C@H]1c1ccccn1
inactive: EKVX NSCLC 85.8% | SN12C renal 93.4% | UO-31 renal 75.3% | TK-10 renal 117% | ACHN renal 101% | CAKI-1 renal 89.2% | CCRF-CEM leukemia 102% | MOLT-4 leukemia 96.9%

N#CCNC(=O)c1ccc(-c2ccnc(Nc3ccc(N4CCOCC4)cc3)n2)cc1
inactive: EKVX NSCLC 43.9% | SN12C renal 31.5%
active: UO-31 renal -60.4% | TK-10 renal -8.51% | ACHN renal 6.04% | CAKI-1 renal -5.7% | A498 renal -31.8% | MOLT-4 leukemia 7.11%

C[N+](C)(CCOC(c1ccccc1)c1ccccc1)CC(=O)OCc1ccccc1
inactive: EKVX NSCLC 101% | SN12C renal 105% | UO-31 renal 86.9% | TK-10 renal 96% | ACHN renal 111% | A498 renal 114% | CCRF-CEM leukemia 122% | MOLT-4 leukemia 116%

O=C(CNc1nc(-c2ccc(Cl)cc2)cs1)Nc1ccc(-c2nc3ccccc3s2)cc1
inactive: EKVX NSCLC 102% | SN12C renal 101% | UO-31 renal 75% | TK-10 renal 66.5% | ACHN renal 105% | A498 renal 102% | CCRF-CEM leukemia 93% | MOLT-4 leukemia 92.7%

C=CCC(=O)N[C@H](/C=C/C(=O)O)Cc1ccc(-c2cc(Cl)cc(Cl)c2)cc1
inactive: EKVX NSCLC 95.9% | SN12C renal 100% | UO-31 renal 81% | TK-10 renal 104% | ACHN renal 102% | CAKI-1 renal 86.3% | CCRF-CEM leukemia 102% | MOLT-4 leukemia 91.2%
